According to ChEMBL document CHEMBL4513152, “CO-ADD screening of Yantai University (China) compounds”:
Measured potencies and affinities stand elsewhere.

Tests used:
Klebsiella pneumoniae = settings: Concentration 32 ug.mL-1; ASSAY_TEST Inhibition of Bacterial Growth; detection method Absorption (OD600); MEDIA CAMHB; plate type 384well; NBS; CORNING #3640; time 18 hr
Candida albicans = settings: 32 ug/mL
Cryptococcus neoformans = settings: Concentration 32 ug.mL-1; ASSAY_TEST Inhibition of Fungal Growth; detection method Resazurin; Absorption (OD600-OD570); plate type 384well; NBS; CORNING #3640

| Structure (SMILES) | Inhibition (Klebsiella pneumoniae) [%] | Inhibition (Candida albicans) [%] | Inhibition (Cryptococcus neoformans) [%] |
| --- | --- | --- | --- |
| CC(=O)O[C@H]1C[C@@]2(C)C(C[C@@H](O)C3[C@@]4(C)CC[C@@H](OC(=O)CCC(=O)OCCc5ccc(OCCO[N+](=O)[O-])cc5)[C@@H](C)C4CC[C@@]32C)/C1=C(\CCC=C(C)C)C(=O)OCc1ccccc1 (some centres undefined) | 3.49 | -4.49 | -89.71 |
| CC(=O)O[C@H]1C[C@@]2(C)C(C[C@@H](O)C3[C@@]4(C)CC[C@@H](OC(=O)CCCCCO[N+](=O)[O-])[C@@H](C)C4CC[C@@]32C)/C1=C(\CCC=C(C)C)C(=O)OCc1ccccc1 (some centres undefined) | -0.98 | -2.51 | -81.56 |
| CC(=O)O[C@H]1C[C@@]2(C)C(C[C@@H](O)C3[C@@]4(C)CC[C@@H](OC(=O)CCC(=O)O)[C@@H](C)C4CC[C@@]32C)/C1=C(\CCC=C(C)C)C(=O)OCc1ccccc1 (some centres undefined) | 31.46 | -1.56 | -100.19 |
